Compounds with a hit are over-represented: about 4.8% of the library has one in this group of screens.
hgDAF-12 ag – H. glycines DAF-12 receptor agonists, primary screen, cell-based, luminescence, HEK293, GAL4 fusion, UAS-luciferase | HEK293 GAL4-hgDAF12 UAS-luciferase reporter, agonist luminescence; normalized to butyrate control | activation, % at 6.8 µM | 370,000 tested, 1.8% active | AID 687014, 2013;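 active = activation above a cutoff set at the mean of all screened compounds plus 3 SD, cut at about 10% in these data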
SMARCA2 activ – SMARCA2 (BRM) function activators, primary screen, cell-based, luminescence, high throughput | MG213 cells, MMTV-luciferase reporter, dexamethasone, overnight | activation, % at 9.1 µM | 370,000 tested, 1% active; in the data active = activation above about 7.8%
DAX1 inh-1 – DAX1 (NR0B1) inhibitors on StAR promoter, primary screen, cell-based, luminescence, SF-1 (NR5A1), full-length DAX-1. HEK293T StAR-luciferase reporter, SF-1/DAX-1 repression relief. 370,000 tested, 1.1% active. inhibition, % at 6.8 µM. AID 652010, 2013;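 active = inhibition above the mean over all tested compounds plus 3 SD, cut at about 3.6% in these data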;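 also: higher inhibition means more luminescence from relief of DAX-1 repression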
ssDAF-12 act – S. stercoralis DAF-12 nuclear receptor activators, primary screen, cell-based, luminescence, HEK293, GRIP1 co-expression, lit1-tk-luc | HEK293 ssDAF-12/GRIP1 lit1-tk-luc reporter; % of 3 µM dafachronic acid response | activation, % at 6.8 µM | 370,000 tested, 1% active | AID 652126, 2013;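 active = activation above the mean over all tested compounds plus 3 SD, cut at about 0.9% in these data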
hcDAF12 agonist – H. contortus DAF-12 nuclear receptor activators, primary screen, cell-based, luminescence, HEK293, lit1-tk-luc reporter; HEK293 hcDAF-12 lit1-tk-luc reporter; 0% DMSO, 100% Δ7-dafachronic acid; activation, % at 6.8 µM; 370,000 tested, 1.4% active;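 active = activation above the mean of all tested compounds plus 3 SD, cut at about 5.5% in these data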
DAX1 inh-2 – DAX1 (NR0B1) inhibitors, primary screen, cell-based, HEK293, Gal4-DAX1, luciferase luminescence. 340,000 tested, 0.99% active. HEK293 Gal4-DAX1 luciferase reporter. inhibition, % at 6.75 µM. AID 504766, 2011. Nuclear receptor subfamily 0 group B member 1 (Homo sapiens), P51843;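 active = inhibition above the mean over all tested compounds plus 3 SD, cut at about 4.2% in these data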;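 also: inhibition shows as a rise in luminescence from relieved DAX1 repression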
LXRb hcDAF ctr – LXR agonists, Gal4 luciferase reporter, confirmation, counter-screen for hcDAF-12 agonist project, cell-based, luminescence, HEK293, H. contortus campaign. HEK293 Gal4-LXR tk-luc reporter, 24 h; normalized: DMSO 0%, positive control 100%. shares compounds with hcDAF12 agonist. 3,400 tested, under 10 active. activation, % at 6.8 µM. AID 743027, 2013;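 active = mean percent activation of the reporter above a cutoff set as the average over tested compounds plus their standard deviation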
Target sequence (P55055 whole entry, looked up, the tested form may be a part): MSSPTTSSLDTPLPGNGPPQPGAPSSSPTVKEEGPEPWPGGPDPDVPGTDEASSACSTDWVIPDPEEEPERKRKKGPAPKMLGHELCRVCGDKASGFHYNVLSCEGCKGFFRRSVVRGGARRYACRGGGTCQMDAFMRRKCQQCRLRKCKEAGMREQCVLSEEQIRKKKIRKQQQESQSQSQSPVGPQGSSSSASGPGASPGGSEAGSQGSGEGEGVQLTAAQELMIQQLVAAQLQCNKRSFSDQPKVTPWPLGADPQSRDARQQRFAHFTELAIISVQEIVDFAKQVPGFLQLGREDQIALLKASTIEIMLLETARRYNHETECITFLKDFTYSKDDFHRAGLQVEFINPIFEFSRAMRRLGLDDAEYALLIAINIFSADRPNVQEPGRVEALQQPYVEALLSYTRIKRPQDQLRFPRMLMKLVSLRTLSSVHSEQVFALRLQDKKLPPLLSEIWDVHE
hcDAF12 conf – H. contortus DAF-12 receptor agonists, confirmation, cell-based, luminescence, HEK293, lit1-tk-luc, triplicate; shares compounds with hcDAF12 agonist; HEK293 hcDAF-12 lit1-tk-luc reporter; % of Δ7-dafachronic acid response; activation, % at 6.8 µM; 3,400 tested, 61% active;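 active = mean activation across triplicate tests above the threshold derived from the earlier primary screen, cut at about 5.5% in these data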
Each line names hits and unclear results; the compound was inactive in the other large screens (follow-up assays come after a bar, where shown).

Brc1ccc(/C=N/Nc2ccc3ccccc3n2)cc1	none
O=C(OCc1nc2ccccc2s1)c1cccc(S(=O)(=O)N2CCOCC2)c1	hcDAF12 agonist 7.7 | LXRb hcDAF ctr inactive | hcDAF12 conf 9.2
CC(C)Sc1nc2c([nH]c3ccccc32)c(=O)n1C	ssDAF-12 act 1.0, hcDAF12 agonist 11 | LXRb hcDAF ctr inactive | hcDAF12 conf 7.1
Cc1cccc(-c2cc3c(nn2)-c2ccccc2C3=O)c1	ssDAF-12 act 1.7, hcDAF12 agonist 6.6 | LXRb hcDAF ctr inactive | hcDAF12 conf 8.6
COC(C(=O)N/N=C(\C)c1ccc(C)cc1)c1ccccc1 (stereo not given)	none
COc1cc(/C=C/C(=O)OCC(=O)Nc2cccc(F)c2)ccc1O	none
CN1CCc2c(sc(/N=C/c3c[nH]c4ccccc34)c2C#N)C1	hcDAF12 agonist 8.7 (no result: DAX1 inh-2) | LXRb hcDAF ctr inactive | hcDAF12 conf 9.0
CN1CCC/C1=C/C=C1\SC(=S)NC1=O	hcDAF12 agonist 7.0 | LXRb hcDAF ctr inactive | hcDAF12 conf inactive
O=C1NCCCc2nc(Oc3ccccc3)sc21	none
Cc1ccc(-n2nnc(-c3cc4ccccc4n3C)n2)cc1	ssDAF-12 act 1.0, hcDAF12 agonist 9.7 | LXRb hcDAF ctr inactive | hcDAF12 conf 13
Cc1cc2ncc(-c3ncc(C(F)(F)F)cc3Cl)cn2n1	hgDAF-12 ag 12, hcDAF12 agonist 8.3 | LXRb hcDAF ctr inactive | hcDAF12 conf 6.7
CCOc1cc(/C=N\NC(=O)c2c(C)nc3ccccn23)ccc1O	hcDAF12 agonist 8.0 | LXRb hcDAF ctr inactive | hcDAF12 conf inactive
O=C(N/N=C/C=C\c1ccco1)c1ccccn1	none
Cc1ccc(N=Nc2c(N)nn3c(N)c(C#N)c(C)nc23)cc1	none
Cc1ccc(Oc2ccc(OCC(=O)Nc3ccncc3)cc2)cc1	none (no result: DAX1 inh-2)
COc1cccc2cc(/C(C)=N/Nc3nc(-c4cc(C)ccc4C)cs3)c(=O)oc12	none
Clc1ccccc1-c1ccc(/C=N/Nc2nncc(-c3ccccc3)n2)o1	hcDAF12 agonist 10.3 | LXRb hcDAF ctr inactive | hcDAF12 conf inactive
Cc1nnc(NC(=O)C2=COCCO2)s1	none
O/C(=C\c1ccc2ccccc2n1)c1ccncc1	hgDAF-12 ag 11.8, ssDAF-12 act 1.2, hcDAF12 agonist 8.6 | LXRb hcDAF ctr inactive | hcDAF12 conf 11.9
Cc1ccc(Nc2nc(-c3cccnc3)cs2)cc1C	hgDAF-12 ag 19, ssDAF-12 act 3.8, hcDAF12 agonist 20, DAX1 inh-2 4.3 | LXRb hcDAF ctr inactive | hcDAF12 conf 19
O=C(Cc1cccs1)Nc1ccc(F)c(F)c1	none
COc1ccc(C(=O)NC2CCCCCCC2)cc1OC	none
CC(C)(C)c1ccc(C(=O)NCCOc2ccccc2)cc1	none

Compound activity: PubChem BioAssay, The Scripps Research Institute Molecular Screening Center
